Source: PubChem BioAssay
PAFAH1B3 FP inh = blocks human PAF acetylhydrolase 1B catalytic subunit 3; Q15102; recombinant PAFAH1B3, FP-rhodamine probe, fluorescence polarization; inhibition, % at 3.39 µM; actives 0.28% (n = 340,000);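 active = inhibition above the screen-wide average of all tested compounds plus 3 SD, cut at about 25% in these data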
Target sequence (Q15102 whole entry, looked up): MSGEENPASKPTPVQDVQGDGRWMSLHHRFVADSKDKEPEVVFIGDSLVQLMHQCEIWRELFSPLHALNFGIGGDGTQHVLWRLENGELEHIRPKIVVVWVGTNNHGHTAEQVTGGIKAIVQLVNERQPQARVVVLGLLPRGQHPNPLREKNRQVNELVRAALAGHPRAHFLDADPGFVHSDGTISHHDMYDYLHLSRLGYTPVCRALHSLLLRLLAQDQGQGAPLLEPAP
PME-1 inh = PME-1 (human) inhibition | inhibition, % at 5.9 µM | recombinant PME-1, FP-Rh probe fluorescence polarization | actives 0.53% (n = 320,000) | Q9Y570;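 active = inhibition above the campaign mean of all compounds plus 3 SD, cut at about 26% in these data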;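 also: competitive labeling of PME-1 active site by serine hydrolase directed probe; inhibitors block probe labeling so polarization falls and inhibition rises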
pPAFAH FP inh = pPAFAH (human) enzyme inhibition; recombinant pPAFAH, FP-rhodamine probe fluorescence polarization; inhibition, % at 3.39 µM; Q13093; actives 1.5% (n = 330,000);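 active = inhibition above the mean inhibition across the screen plus 3 SD, cut at about 25% in these data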;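 also: inhibitors block binding of the rhodamine activity-based probe so polarization drops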
PAFAH2 inh = inhibitors of human PAFAH2; Q99487; recombinant PAFAH2, FP-rhodamine activity probe, fluorescence polarization; inhibition, % at 3.39 µM; actives 0.99% (n = 340,000);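 active = inhibition above the mean over all tested compounds plus 3 SD, cut at about 30% in these data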;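 also: inhibitors block probe labeling of enzyme so polarization drops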
PAFAH1B2 FP inh = inhibitors of human PAFAH1B2; recombinant PAFAH1B2, FP-rhodamine activity probe, fluorescence polarization; AID 492953; actives 1.2% (n = 340,000); inhibition, % at 3.39 µM; P68402;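 active = inhibition above the mean of all tested compounds plus 3 SD, cut at about 24% in these data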
Target sequence (P68402 whole entry, looked up): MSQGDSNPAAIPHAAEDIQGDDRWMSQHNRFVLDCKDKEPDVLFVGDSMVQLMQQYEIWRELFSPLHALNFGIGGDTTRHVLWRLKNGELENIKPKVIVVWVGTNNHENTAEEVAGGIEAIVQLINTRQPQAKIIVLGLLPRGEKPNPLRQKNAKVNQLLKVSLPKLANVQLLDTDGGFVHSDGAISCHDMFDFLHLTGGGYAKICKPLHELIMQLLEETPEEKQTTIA
Fam108B counter = blocks mouse Fam108B hydrolase in RBBP9 counter-screen; recombinant Fam108B, FP-Rh probe fluorescence polarization; inhibition, % at 9.51 µM; actives 0.33% (n = 300,000); AID 1947;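 active = inhibition above the screen mean inhibition plus 3 SD, computed separately per campaign, cut at about 18% in these data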;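 also: inhibitors lower polarization as less probe binds the enzyme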
PAFAH2 confirm = PAFAH2 (human) inhibition, confirmed; shares compounds with PAFAH2 inh; actives 65% (n = 2,300); recombinant PAFAH2, FP-rhodamine activity probe, fluorescence polarization; inhibition, % at 3.39 µM;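 active = mean inhibition over three repeats above a set limit taken from the earlier primary screen, cut at about 30% in these data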;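 also: inhibitor blocks binding of rhodamine activity probe so polarization falls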
Numbers stand for hits; n = inactive; x = not tested or not shown. An excerpt weighted towards active compounds, which were near 2.9% of everything screened.

SMILES | PAFAH1B3 FP inh | PME-1 inh | pPAFAH FP inh | PAFAH2 inh | PAFAH1B2 FP inh | Fam108B counter | PAFAH2 confirm
CN1CCC(NC(=O)c2cc(-c3cccc(Br)c3)nc3ccccc23)CC1 | n | n | n | n | n | n | x
Cc1cc(C)c2cc(C(=O)N3CCN(c4ncccc4C(F)(F)F)CC3)[nH]c2c1 | n | n | n | n | n | n | x
OCCN(Cc1ccccc1)CC(O)COc1ccc(-c2ccccc2)cc1 (stereo unspecified) | n | n | n | n | n | n | x
Cc1cc(C)nc(SCC(=O)N/N=C/c2cccn2-c2cccc(C(F)(F)F)c2)n1 | n | n | n | n | n | n | x
N#Cc1ccccc1Sc1ccccc1C(=O)OCC(=O)NC12CC3CC(CC(C3)C1)C2 | n | n | n | 50 | n | n | 47
NC(=S)NN=C1c2cc(OCCN3CCOCC3)ccc2-c2ccc(OCCN3CCOCC3)cc21 | n | n | n | n | n | n | x
CCOC(=O)c1ccc(Nc2ncccc2[N+](=O)[O-])cc1 | n | n | n | n | n | n | x
O=C1CCCC(c2ccccc2)N1 (stereo unspecified) | n | n | n | n | n | n | x
COC(=O)c1ccc(-c2ccc(/C=N/NC(=O)Cc3nnc(N)s3)o2)cc1 | n | n | n | 43 | n | n | n
CCOc1ccc(NC(=O)CCC(=O)c2ccc(OC)cc2)cc1 | n | n | n | n | n | n | x
CCOc1ncccc1C(=O)OCC(=O)Nc1cc(S(=O)(=O)N2CCCCC2)ccc1Cl | n | x | x | 68.3 | n | x | 54.7
Cc1cccc(NC(=O)COC(=O)c2cc(C)oc2C)c1 | n | n | n | 74.7 | n | n | 78.8
COc1cc(/C=C/C(=O)OCC(=O)NCCC2=CCCCC2)ccc1O | n | n | n | 57 | n | n | 63
COc1ccc(COC[C@H](C)[C@H](O)[C@@H](C)[C@H]2OC(=O)[C@@H]2C)cc1 | n | n | n | 69 | n | n | 78
O=C(CNc1ccc(Cl)c(C(F)(F)F)c1)N1CCN(S(=O)(=O)c2ccccc2)CC1 | n | x | x | 44.9 | n | x | n
COc1cc(/C=C/C(=O)OCC(=O)N(C)Cc2ccccc2)ccc1O | n | n | n | 33 | n | x | n
O=C(COC(=O)c1ccccc1O)Nc1ncc(Cl)cc1Cl | n | n | n | 32.6 | n | n | n
Cc1ccc2c(c1)N(CC(=O)NCCCN1CCN(C)CC1)C(=O)CO2 | n | n | n | n | n | n | x
Cc1nn(-c2ccccc2)c(C)c1/C=C/C(=O)OCC(=O)Nc1ncc(Cl)cc1Cl | n | n | n | 49 | n | n | 55
O=C(O)CC/C(=C\c1ccccc1[N+](=O)[O-])c1nc2ccccc2s1 | n | n | n | n | n | n | x
CC1CCN(C(=O)COC(=O)c2cccs2)CC1 | n | x | n | 35 | n | x | n
Cn1c(CCC(=O)Nc2ccc(F)cc2)nc2cc(S(=O)(=O)N3CCOCC3)ccc21 | n | n | n | n | n | n | x
COc1cc(/C=C/C(=O)OCC(=O)NCc2ccc(F)cc2)ccc1O | n | x | n | 69 | n | x | 56
Cc1c(C(c2ccccc2O)c2c(C)n(C)n(-c3ccccc3)c2=O)c(=O)n(-c2ccccc2)n1C | n | n | n | n | n | n | x
O=C(O)CCCN1C(=O)/C(=C/c2ccc(-c3nc4ccccc4s3)o2)SC1=S | n | n | n | 50.0 | n | n | 50.5
SMILES | PAFAH1B3 FP inh | PME-1 inh | pPAFAH FP inh | PAFAH2 inh | PAFAH1B2 FP inh | Fam108B counter | PAFAH2 confirm
O=C1C=C(N2CCN(c3ccccn3)CC2)C(=O)c2c(O)ccc(O)c21 | n | x | x | n | n | x | x
O=C(COc1ccc(F)cc1)N/N=C/c1cccc2cccnc12 | n | n | n | n | n | n | x
O=C(NCC1CCCO1)NC12CC3CC(CC(C3)C1)C2 (stereo unspecified) | n | n | n | 33 | n | n | n
CC1CCN(C(=O)COC(=O)c2ccc(N3CCCC3=O)cc2)CC1 | n | n | n | 37 | n | x | 30
CN(C(=O)COC(=O)c1ccc(Cl)s1)C1(C#N)CCCCC1 | n | x | x | 30 | n | x | n
CCOC(=O)[C@H]1[C@H]2COc3ccccc3[C@@H]2N2C(=O)c3ccc(C)cc3NC(=O)[C@@]12C | n | n | n | n | n | n | x
O=Cc1ccccc1-c1cn(CN2C(=O)c3ccccc3C2=O)nn1 | n | n | n | n | n | n | x
CCSc1nnc(NC(=O)c2cccc(S(=O)(=O)N(C)c3ccccc3)c2)s1 | n | n | n | n | n | n | x
O=C(Cn1c(=O)oc2cccnc21)Nc1ccccc1Oc1ccc(Cl)cc1Cl | x | n | n | x | x | n | x
